Drawing on PubChem BioAssay (NCATS), this text covers Potency for 40 molecules.

Molecules are shown by their SMILES. Inconclusive results are not listed. Entries that show only a call come without a potency. Active and inactive are the calls of the source. Calls come from the whole dose curve; as a rule, active = well fitted inhibition curve with a large enough effect; inconclusive = small, poorly fitted or top-dose-only effect; inactive = no such curve, though single readings can be large or run the other way.
Potency is the fitted concentration of half-maximal effect.

The test in a line: Primary fluorescence-based thiol-reactive (MSTI) qHTS assay for identification of artifact compounds. (AID 1845221). Note: nearly all actives have a fitted effect of over 65% in size. The note with it: MSTI thiol-reactivity probe, 1 h; series mostly up to 53.8 µM. The source says:
PI: Alexander Tropsha Ph.D.
UNC Eshelman School of Pharmacy
University of North Carolina, Chapel Hill, North Carolina
Hits from high-throughput screening (HTS) of chemical libraries are often false positives due to their interference with the assay detection technology. In response to this problem, we generated the largest publicly available library of chemical liabilities and developed a free webtool to predict HTS artifacts, both of which are described herein. More specifically, we generated, curated, and integrated HTS datasets for thiol reactivity, redox activity, and luciferase (firefly and nano) activity. Using these curated datasets, we developed and validated several Quantitative Structure-Interference Relationship (QSIR) models to predict nuisance behavior. […] These models were employed for virtual profiling of the National Center for Advancing Translational Science's (NCATS) in-house library, and 256 compounds for each assay were selected for the experimental validation of nuisance behavior. The BA for these external predictions ranged from 58 to 78% for compounds within the applicability domains of the models. […] The models developed in this study, along with aggregation models previously developed by our group (SCAM Detective) were implemented in "Liability Predictor," an online tool which may be used as part of chemical library design or for triaging HTS hits. Both the models and the curated datasets are publicly available at https://liability.mml.unc.edu/.
SEQUENCE No. (e.g., 1, 2, 3, etc.); […] (e.g., Cells, Incubation, Reagent, etc.); VALUE; DESCRIPTION.
1; Reagent; 4 uL; […].
2; Compounds and control; 16 nL; Kalypsis pin tool (Wako USA) equipped with a 1536-well pin head.
4; Detection; Fluorescence, ViewLux microplate reader, 525 nm excitation, 598 nm emission.
NOTES (numbers refer to Sequence numbers above)
1. Assays determining (E)-2-(4-mercaptostyryl)-1,3,3-trimethyl-3H-indol-1-ium (MSTI) reactivity were performed as previously described in the literature with modifications for the quick identification of compounds reacting with thiol. In brief, 4 uL of MSTI or positive control Acetyl-MSTI (final concentrations of 4 uM and 4 uM, respectively) in assay buffer (2% DMSO in 1X PBS pH 7.4) was dispensed into all wells of a 1536-well assay plate (solid-bottom black plate; Greiner Bio One, Monroe, NC).
2. A Wako Pin-tool (Wako Automation, Richmond, VA) was used to transfer 16 nL of compounds (consisting of 7-plates in qHTS format, final concentration range 18.3 nM to 114 uM) or control MLS001163887 (final concentration range 1.22 nM to 40 uM).
3. Plates were centrifuged (121xg, 15 seconds) and incubated for 1 hour at room temperature protected from light.
4. Samples were read for fluorescence (Ex/Em = 525(20)/598(25) nm) on a ViewLux CCD imager (PerkinElmer). Data were normalized to Acetyl-MSTI (0% activity) and MSTI (100% activity) and the resulting percent inhibition data were fitted to a 4-parameter Hill equation using NCATS in-house software.
For `COc1cc(Br)c(S(=O)(=O)Nc2ccc(Cl)c(O[C@@H]3CCN(C)C3)c2)cc1OC`, the Potency entry is “inactive”.

Take `COC1CC/C=C(\C)C(=O)Nc2cc(O)cc(c2)CC(C)CC(OC)C(O)C(C)/C=C(\C)C1OC(N)=O` (stereo not given): the Potency entry was “inactive”.

Turning to `C[C@H]1CC[C@@]2(OC1)O[C@H]1CC3C4CC[C@H]5C[C@@H](O)CC[C@]5(C)C4=CC(=O)[C@]3(C)[C@H]1[C@@H]2C` (stereo not given in full), the Potency result was “inactive”.

As to `CC(=O)O[C@H]1C[C@H](OC(C)=O)[C@]2(C)[C@H](CC[C@@]34O[C@@H]3C3=C(C)C(=O)O[C@@H]3C[C@H]42)C1(C)C`, the Potency entry was “inactive”.

As to `COc1ccc(Oc2c(Cl)cnn(-c3cc(C)cc(C)c3)c2=O)cc1`, the Potency entry was “inactive”.

For `O=C(NCCN1CCOCC1)c1cc2c(Oc3ccc(NC(=O)C4(C(=O)Nc5ccc(F)cc5)CC4)cc3)ccnc2[nH]1`, the Potency entry is “inactive”.

`CN(C)N(C)C(=O)[C@@]1(Cc2ccccc2)CCCN(C(=O)[C@@H](Cc2c[nH]c3ccccc23)NC(=O)C(C)(C)N)C1`: the Potency result was “inactive”.

In the case of `CC(C)C[C@H](CO)Nc1nc(S[C@@H](C)c2ccccc2)nc2nc(N)sc12`, the Potency result was “inactive”.

Take `COc1ccccc1S(=O)(=O)Nc1ccc2c(c1)CN(C)C(=O)N2`: the Potency entry was “inactive”.

`C=C1CCC2C(C)(C(=O)O)CCCC2(C)C1CCC1=CCOC1=O` (stereo not given): the Potency result was “inactive”.

On to `COc1cc(C(C)C)c(Oc2cnc(N)nc2N)cc1I`, for which the Potency result is “inactive”.

In the case of `C=CCCN1CCC2(CC1)CN(C(=O)c1c(F)cccc1F)c1ccc(Cl)cc12`, the Potency entry was “inactive”.

For the molecule `O=S(=O)(Nc1cc(Cl)c(Oc2cnc3ccccc3c2)c(Cl)c1)c1ccc(Cl)cc1Cl`, the Potency entry is “inactive”.

As to `CCCCNc1ncc(C(=O)NCc2ccc(-n3ccnc3)cc2)c(NC2CCC(O)CC2)n1` (stereo not given), the Potency entry is “inactive”.

Regarding `Cn1ncnc1[C@@H]1c2n[nH]c(=O)c3cc(F)cc(c23)N[C@H]1c1ccc(F)cc1`, the Potency result was “inactive”.

For `Cc1cnn(-c2ccccc2)c1NC(=O)COCc1ccccc1`, the Potency result was “inactive”.

As for `CC[C@@H](Nc1c(Nc2cccc(C(=O)N(C)C)c2O)c(=O)c1=O)c1cc(C(C)C)co1`, the Potency is 2.38 µM (active).

In the case of `CCO[C@H]1CN(C2CCC(O)(c3ccc4c(c3)OCO4)CC2)C[C@@H]1NC(=O)CNC(=O)c1cccc(C(F)(F)F)c1` (stereo not given in full), the Potency entry is “inactive”.

For `CC(=O)C=C=C1C(C)(C)CC(O)CC1(C)O[C@@H]1O[C@H](CO[C@H]2OC[C@](O)(CO)[C@H]2O)[C@@H](O)[C@H](O)[C@H]1O` (stereo not given in full), the Potency is 5.19 µM (active).

For `Cc1cc(C(=O)Cn2cc(C#N)ccc2=O)c(C)n1Cc1ccccc1`, the Potency result is “inactive”.

As for `C=C1C(=O)OC2C1CCC1(C)C(O)CC=C(C)C21` (stereo not given), the Potency was 11.9 µM (active).

As for `CN1CCN(c2ccc(OC(F)(F)F)c(Nc3ncc4c(n3)-c3c(c(C(N)=O)nn3CCO)CC4)c2)CC1`, the Potency result was “inactive”.

Take `CC(C)CCNC(=O)c1ccc2c(c1)nc(Nc1n[nH]c3ccc(-c4ccccc4OC(F)(F)F)cc13)n2C1CCC(O)CC1` (stereo not given): the Potency is 5.32 µM (active).

For `C=C(C)C(=O)O[C@H]1[C@H]2C(=C)C(=O)O[C@@H]2/C=C(\CO)CC/C=C(/C=O)[C@@H]1O`, the Potency entry is “inactive”.

As to `CCCC(CCC)C(=O)NCc1ccc2c(cnn2-c2ccccc2OC)c1`, the Potency result is “inactive”.

Consider `CCCCc1ccc(NS(=O)(=O)c2ccc(F)cc2)cc1`, for which the Potency entry is “inactive”.

Consider `CC1(C)CC[C@]2(C(=O)O[C@@H]3O[C@H](CO)[C@@H](O)[C@H](O)[C@H]3O)CC[C@]3(C)C(=CCC4[C@@]5(C)CC[C@H](O[C@@H]6O[C@H](C(=O)O)[C@H](O)[C@H](O)[C@H]6O)C(C)(C)C5CC[C@]43C)[C@@H]2C1` (stereo not given in full), for which the Potency entry is “inactive”.

With `COC(=O)c1ccnc(-c2cc(C(=O)Nc3ccc(C4(N)CC4)cc3)ccn2)c1`, the Potency entry is “inactive”.

As for `COc1ccc(CCO[C@@H]2O[C@H](CO[C@H]3OC[C@](O)(CO)[C@H]3O)[C@@H](OC(=O)/C=C/c3ccc(O)c(O)c3)[C@H](O[C@@H]3O[C@@H](C)[C@H](O)[C@@H](O)[C@H]3O)[C@H]2O)cc1OC`, the Potency was 1.58 µM (active).

For the molecule `O=C(NCC1(c2nc(-c3ccccc3)cs2)CCOCC1)c1cccc(-c2noc(C(F)(F)F)n2)c1`, the Potency entry was “inactive”.

In the case of `C=C1C(=O)OC2/C=C(\C)CC3C=C(CC/C=C(\C)CCC12)C(=O)O3` (stereo not given), the Potency result was “inactive”.

As to `C=C1C(=O)OC2CC(C)=C(C(C)CCCOC(C)=O)C(OC(=O)CC(C)CC)C12` (stereo not given), the Potency entry is “inactive”.

Turning to `CC1CC(=O)C2=C(C1)C1OC1C1(O)C2C(=O)c2cccc(O)c2C1O` (stereo not given), the Potency is 6.56 µM (active).

`C=C[C@H](/C=C\c1ccc(O)cc1)c1ccc(O)cc1`: the Potency entry is “inactive”.

With `COc1ccc(CNCc2cccc3ccccc23)cc1`, the Potency entry is “inactive”.

As for `CCn1c(N)c(C(=O)NC)c(=O)c2ccc(C#CC(C)(O)COC)nc21` (stereo not given), the Potency entry was “inactive”.

Regarding `C=C(C)C1CC(O)C(C)C12CC(O)C1(C)OC1C2O` (stereo not given), the Potency result is “inactive”.

For `CN(C)C(CCOc1cccc2ccccc12)c1ccccc1` (stereo not given), the Potency result was “inactive”.

Consider `Cn1ccc(NC(=O)c2cc(Oc3ccc(C(=O)N4CCC4)c(F)c3)c3c(c2)OC(C)(C)C3)n1`, for which the Potency result was “inactive”.

On to `CC(C)OC(=O)N1CCC(Oc2ncnc3c2cnn3-c2ccc(S(C)(=O)=O)cc2F)CC1`, for which the Potency result is “inactive”.
